Assay [1] can be described thus: ATG_AP_2_CIS: Attagene CIS-FACTORIAL HepG2 Assay for human Activator Protein 2 (AP-2) (AID 2282932). Particulars: HepG2 AP-2 cis-reporter, Attagene transcription factor profiling; actives raise or lower the signal. The method, boiled down:
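Assay in transfected HepG2 with promoter-regulated reporters, 24 h incubation after dosing. Signal is reporter mRNA fluorescence (RT-PCR, capillary electrophoresis), analysed for both increases and decreases relative to DMSO controls.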

In assay [2] the target is Transcription factor E2F1 (Homo sapiens) (UniProt Q01094). The assay can be described thus: ATG_E2F_CIS: Attagene CIS-FACTORIAL HepG2 Assay for human E2F Transcription Factor 1 (AID 2282935). To be noted: HepG2 Attagene cis-reporter, E2F reporter RNA transcripts; actives raise or lower the signal. The essentials:
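In this cis-factorial format, endogenous factor activity drives transfected reporters in HepG2; transcripts collected at 24 h are quantified by fluorescence after RT-PCR and capillary separation.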

The nature of assay [3]: ATG_M_61_CIS: Attagene CIS-FACTORIAL HepG2 Assay for M61 Transcription Factor (Internal Marker) (AID 2282937). Particulars: HepG2 Attagene CIS-FACTORIAL M61 internal marker reporter; actives raise or lower the signal. The essentials: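 Readout is reporter mRNA by RT-PCR, fluorescent primer extension and capillary electrophoresis, with gain or loss fitted relative to DMSO. Transfected HepG2 cells carrying endogenous-TF-driven cis reporters were exposed to chemicals for 24 hours.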

Assay [4] is described as follows: ATG_Ets_CIS: Attagene CIS-FACTORIAL HepG2 Assay for human Erythroblast Transformation Specific (ETS) (AID 2282941). Particulars: HepG2 ETS cis-reporter transcription, actives raise or lower the signal. The essentials: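 Endogenous transcription factor activity read as reporter mRNA via RT-PCR and capillary electrophoresis, with gain or loss fitted bidirectionally against DMSO. Human HepG2 liver cells, transiently transfected CIS reporter constructs, 24 h exposure.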

The target in assay [5] is Hepatocyte nuclear factor 3-beta (Homo sapiens) (UniProt Q9Y261). The assay can be described thus: ATG_FoxA2_CIS: Attagene CIS-FACTORIAL HepG2 Assay for human Forkhead box A2 (FOXA2) (AID 2282942). Particulars: HepG2 cis-reporter transcription factor activity, 24 h; actives raise or lower the signal. The essentials:
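Endogenous transcription factor activity is captured via cis-element-driven reporter transcripts in transfected HepG2. Total RNA taken at 24 h post-dosing; labelled RT-PCR products resolved by capillary electrophoresis. Gain or loss fitted versus DMSO.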

The nature of assay [6]: ATG_FoxO_CIS: Attagene CIS-FACTORIAL HepG2 Assay for human Forkhead box O (FoxO) (AID 2282943). Particulars: HepG2 Attagene cis-reporter, FoxO element, mRNA; actives raise or lower the signal. The method, boiled down: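 24 h chemical exposure, HepG2 with transient cis-MRTU transfection. RNA extraction, oligo(dT) RT, reporter-specific PCR, primer-extension labelling, HpaI digestion, CE fragment analysis; bidirectional fit, DMSO baseline.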

Assay [7] has as its target Hypoxia-inducible factor 1-alpha (Homo sapiens) (UniProt Q16665). As to the kind of experiment: ATG_HIF1a_CIS: Attagene CIS-FACTORIAL HepG2 Assay for human Hypoxia Inducible Factor 1 (HIF1A) (AID 2282951). Particulars: HepG2 Attagene cis-factorial HIF1a reporter transcription; actives raise or lower the signal. The method, boiled down: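 Activity is fitted in both directions relative to DMSO. Reporter transcripts are read by RT-PCR, fluorescent primer extension and capillary electrophoresis after 24 h chemical treatment. The cells are HepG2 carrying transiently transfected cis-element-driven reporter units responding to endogenous factors.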

Assay [8] is described as follows: ATG_RORE_CIS: Attagene CIS-FACTORIAL HepG2 Assay for human RAR-related Orphan Receptor Element (RORE) (AID 2282959). To be noted: HepG2 Attagene cis-factorial RORE reporter, mRNA; actives raise or lower the signal. The method, boiled down: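 RORE reporter transcripts reflecting endogenous factor activity were read after 24 h compound exposure of transfected HepG2 cells, using reverse transcription, PCR, fluorescent labelling and capillary electrophoresis sizing. Gain or loss fitted against DMSO.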

Assay [9] is described as follows: ATG_TGFb_CIS: Attagene CIS-FACTORIAL HepG2 Assay for human Transforming Growth Factor (TGF) (AID 2282967). Particulars: HepG2 Attagene CIS TGFb reporter, mRNA transcription; actives raise or lower the signal. The method, boiled down: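 HepG2 cells transiently transfected with cis-promoter-driven multiplexed reporter units; 24 h compound exposure. Reporter mRNA measured by RT-PCR, 6-FAM labeling, HpaI digestion and capillary electrophoresis; bidirectional fit versus DMSO baseline.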

Assay [10] is described as follows: ATG_VDRE_CIS: Attagene CIS-FACTORIAL HepG2 Assay for human Vitamin D Receptor Element (VDRE) (AID 2282968). To be noted: HepG2 VDRE cis-reporter transcription, actives raise or lower the signal. The essentials:
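Transfected HepG2 reporter cells, chemical treatment 24 h. RNA isolated, cDNA amplified with reporter-specific primers, products analysed by capillary electrophoresis. Endpoint fitted in both directions versus DMSO.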

Assay [11] concerns the target X-box-binding protein 1 (Homo sapiens) (UniProt P17861). As to the kind of experiment: ATG_Xbp1_CIS: Attagene CIS-FACTORIAL HepG2 Assay for human X-box Binding Protein 1 (XBP1) (AID 2282972). To be noted: HepG2 XBP1 cis-element reporter, Attagene multiplex; actives raise or lower the signal. The essentials: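 Reporter transcripts were quantified by RT-PCR with fluorescent primer extension and capillary electrophoresis after 24 h chemical exposure. Cells: transiently transfected HepG2 carrying cis-regulated reporter constructs; data fitted bidirectionally relative to DMSO.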

Assay [12] addresses Transcriptional activator Myb (Homo sapiens) (UniProt P10242). As to the kind of experiment: ATG_Myb_CIS: Attagene CIS-FACTORIAL HepG2 Assay for human Myeloblastosis (Myb) Proto-Oncogene Transcription Factor (AID 2282986). Particulars: HepG2 Attagene CIS-FACTORIAL Myb reporter transcription; actives raise or lower the signal. The method, boiled down: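 Reporter mRNA is quantified by RT-PCR and capillary electrophoresis 24 h after dosing HepG2 cells transfected with cis-regulated reporter units, which track endogenous transcription factor activity. Gain and loss of signal are fitted versus DMSO baseline.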

In assay [13] the target is Nuclear respiratory factor 1 (Homo sapiens) (UniProt Q16656). As to the kind of experiment: ATG_NRF1_CIS: Attagene CIS-FACTORIAL HepG2 Assay for human Nuclear Respiratory Factor 1 (NRF1) Orphan Gene (AID 2282987). Particulars: HepG2 NRF1 cis-element reporter, Attagene multiplex; actives raise or lower the signal. The essentials: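 Endogenous NRF1-driven reporter transcription in transfected HepG2 cells after 24 h treatment. Readout: RT-PCR products, 6-FAM labelled and resolved by capillary electrophoresis; changes fitted both directions relative to DMSO.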

Assay [14] in a line: ATG_NFI_CIS: Attagene CIS-FACTORIAL HepG2 Assay for human Nuclear Factor I (NFI) (AID 2282989). To be noted: HepG2 cis-regulatory reporter, NFI response element transcription; actives raise or lower the signal. The essentials: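 HepG2 cells transiently transfected with cis-element-driven multiplexed reporter transcription units, dosed for 24 h. Reporter mRNA quantified by RT-PCR, fluorescent labelling, HpaI digestion and capillary electrophoresis; bidirectional fit versus DMSO baseline.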

The target of assay [15] is Cellular tumor antigen p53 (Homo sapiens) (UniProt P04637). As to the kind of experiment: ATG_p53_CIS: Attagene CIS-FACTORIAL HepG2 Assay for human p53 Transcription Factor (AID 2282994). Particulars: HepG2 p53 cis-element reporter, Attagene mRNA; actives raise or lower the signal. The method, boiled down: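 Endogenous p53 activity read in transiently transfected HepG2 from a cis-element-driven reporter transcript after 24 h exposure. RNA reverse-transcribed, PCR-amplified, fluorescently labelled and sized by capillary electrophoresis; gain or loss fitted against DMSO baseline.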

The nature of assay [16]: ATG_XTT_Cytotoxicity: Cytotoxicity Assessment in the Attagene TRANS-FACTORIAL HepG2 Assay (AID 2283584; active means hit-call score of the fitted dose curve at least 0.9, where 1 is the maximum;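 further: XTT signal for cell number as viability in transfected HepG2 cells; cells exposed to compound for 24 h before reading; active means loss of viability signal versus DMSO baseline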). The method, boiled down:
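24 h chemical exposure of reporter-transfected HepG2; XTT signal loss vs DMSO indicates cytotoxicity.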

Assay [17] deals with Cellular tumor antigen p53 (Homo sapiens) (UniProt P04637). The assay can be described thus: TOX21_p53_BLA_p2_ratio: Tox21 HCT-116 p53 Agonism Beta-lactamase Assay, Ratio, Phase 2 (AID 2283592; active means hit-call score of the fitted dose curve at least 0.9, where 1 is the maximum). The essentials: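 DMSO-normalized, positive-direction endpoint derived from the 460 nm/530 nm FRET ratio in HCT116 p53 beta-lactamase reporter cells exposed 16 h at 37C and loaded with CCF4-AM for 2 h.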

Assay [18] can be described thus: ATG_EGR_CIS: Attagene CIS-FACTORIAL HepG2 Assay for human Early Growth Response 1 (EGR1) (AID 2282938). To be noted: HepG2 Attagene CIS-FACTORIAL EGR reporter mRNA; actives raise or lower the signal. The essentials: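 After 24 h compound exposure, RNA from reporter-transfected HepG2 cells was reverse-transcribed, PCR-amplified, fluorescently labelled and resolved by capillary electrophoresis. EGR1 reporter transcript changes, up or down, were fitted against DMSO, reflecting endogenous transcription-factor activity.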

The target of assay [19] is Myc proto-oncogene protein (Homo sapiens) (UniProt P01106). The assay can be described thus: ATG_Myc_CIS: Attagene CIS-FACTORIAL HepG2 Assay for human Myelocytomatosis (Myc) Proto-Oncogene Transcription Factor (AID 2282990). To be noted: HepG2, Attagene cis-reporter transcription factor activity; actives raise or lower the signal. The essentials:
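DMSO-normalised, bidirectionally fitted reporter mRNA signal. HepG2 cells transfected with cis reporter constructs, treated 24 h; transcripts detected by RT-PCR, 6-FAM primer extension and CE.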

The target in assay [20] is Nuclear receptor subfamily 1 group I member 2 (Homo sapiens) (UniProt O75469). The assay can be described thus: ATG_PXR_TRANS: Attagene TRANS-FACTORIAL HepG2 Assay for human Pregnane X Receptor (PXR) (AID 2283008; active means hit-call score of the fitted dose curve at least 0.9, where 1 is the maximum). The essentials: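 Transactivation by exogenous PXR–GAL4 fusion measured as reporter transcript induction after 24 h compound treatment of transfected human HepG2 cells. Read-out via RT-PCR and capillary electrophoresis of labelled fragments, fitted upward relative to DMSO.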

Inconclusive results are not listed. Active and inactive are the calls of the source. How the source made its calls, unless noted: active means hit-call score of the fitted dose curve at least 0.9, where 1 is the maximum; inactive means score below 0.9.

By AC50 is commonly meant the concentration giving half of the maximal activity seen.

Chain of Nuclear respiratory factor 1 (Homo sapiens) (Q16656 whole entry, looked up): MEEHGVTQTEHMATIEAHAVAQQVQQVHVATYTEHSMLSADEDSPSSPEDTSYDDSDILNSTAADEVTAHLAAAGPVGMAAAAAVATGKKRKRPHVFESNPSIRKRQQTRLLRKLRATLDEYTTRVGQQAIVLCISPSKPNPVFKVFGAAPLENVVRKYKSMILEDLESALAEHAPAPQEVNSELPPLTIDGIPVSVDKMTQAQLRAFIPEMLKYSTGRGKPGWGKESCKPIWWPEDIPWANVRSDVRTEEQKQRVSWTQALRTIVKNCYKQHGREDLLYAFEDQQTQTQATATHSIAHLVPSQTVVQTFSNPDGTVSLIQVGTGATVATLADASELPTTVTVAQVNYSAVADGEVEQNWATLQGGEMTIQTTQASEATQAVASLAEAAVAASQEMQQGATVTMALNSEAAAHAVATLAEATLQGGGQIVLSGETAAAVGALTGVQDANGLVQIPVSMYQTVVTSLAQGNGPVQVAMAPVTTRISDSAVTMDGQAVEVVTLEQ
Chain of Transcription factor E2F1 (Homo sapiens) (Q01094 whole entry, looked up): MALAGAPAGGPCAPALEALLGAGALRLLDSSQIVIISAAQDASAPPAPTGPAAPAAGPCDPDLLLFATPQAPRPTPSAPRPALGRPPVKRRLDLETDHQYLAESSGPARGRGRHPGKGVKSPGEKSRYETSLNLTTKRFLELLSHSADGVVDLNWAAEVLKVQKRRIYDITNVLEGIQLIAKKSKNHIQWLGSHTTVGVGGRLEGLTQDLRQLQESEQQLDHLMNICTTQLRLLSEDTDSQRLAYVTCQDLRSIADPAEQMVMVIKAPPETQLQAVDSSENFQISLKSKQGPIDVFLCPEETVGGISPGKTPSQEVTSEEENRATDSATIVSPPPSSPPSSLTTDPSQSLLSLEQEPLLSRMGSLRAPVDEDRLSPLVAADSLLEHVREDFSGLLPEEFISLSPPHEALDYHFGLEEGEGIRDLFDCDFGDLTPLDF
Chain of X-box-binding protein 1 (Homo sapiens) (P17861 whole entry, looked up): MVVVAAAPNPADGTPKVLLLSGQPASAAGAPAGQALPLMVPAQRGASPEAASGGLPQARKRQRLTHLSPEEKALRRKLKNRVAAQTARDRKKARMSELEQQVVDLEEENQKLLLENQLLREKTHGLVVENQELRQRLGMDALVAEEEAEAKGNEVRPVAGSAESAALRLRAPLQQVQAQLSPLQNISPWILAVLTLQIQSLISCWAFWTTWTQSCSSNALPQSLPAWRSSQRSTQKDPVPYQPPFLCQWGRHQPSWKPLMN
Chain of Hepatocyte nuclear factor 3-beta (Homo sapiens) (Q9Y261 whole entry, looked up): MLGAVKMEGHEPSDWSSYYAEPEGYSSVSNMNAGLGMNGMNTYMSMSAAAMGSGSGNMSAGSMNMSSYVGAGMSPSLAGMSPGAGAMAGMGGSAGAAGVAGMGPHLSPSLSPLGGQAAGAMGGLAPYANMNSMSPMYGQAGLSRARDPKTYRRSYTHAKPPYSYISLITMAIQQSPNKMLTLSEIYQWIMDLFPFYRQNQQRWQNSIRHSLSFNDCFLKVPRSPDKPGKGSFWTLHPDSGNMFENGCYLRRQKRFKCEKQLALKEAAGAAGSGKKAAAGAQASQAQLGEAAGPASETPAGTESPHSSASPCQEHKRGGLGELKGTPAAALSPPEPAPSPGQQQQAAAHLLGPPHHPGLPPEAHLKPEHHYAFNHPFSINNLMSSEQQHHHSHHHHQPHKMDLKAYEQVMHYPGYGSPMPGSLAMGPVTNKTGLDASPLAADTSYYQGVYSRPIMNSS
Chain of Cellular tumor antigen p53 (Homo sapiens) (P04637 whole entry, looked up): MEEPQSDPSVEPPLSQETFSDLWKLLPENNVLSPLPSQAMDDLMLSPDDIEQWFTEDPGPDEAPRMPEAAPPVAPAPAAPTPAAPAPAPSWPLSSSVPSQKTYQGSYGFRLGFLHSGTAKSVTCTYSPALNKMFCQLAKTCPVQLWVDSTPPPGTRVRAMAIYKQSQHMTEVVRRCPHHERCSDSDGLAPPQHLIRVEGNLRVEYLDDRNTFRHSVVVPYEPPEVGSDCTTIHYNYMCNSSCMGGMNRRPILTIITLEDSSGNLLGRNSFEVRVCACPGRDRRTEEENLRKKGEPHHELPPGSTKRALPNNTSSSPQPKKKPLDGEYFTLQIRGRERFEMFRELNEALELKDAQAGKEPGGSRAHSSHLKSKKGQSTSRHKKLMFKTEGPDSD
Chain of Transcriptional activator Myb (Homo sapiens) (P10242 whole entry, looked up): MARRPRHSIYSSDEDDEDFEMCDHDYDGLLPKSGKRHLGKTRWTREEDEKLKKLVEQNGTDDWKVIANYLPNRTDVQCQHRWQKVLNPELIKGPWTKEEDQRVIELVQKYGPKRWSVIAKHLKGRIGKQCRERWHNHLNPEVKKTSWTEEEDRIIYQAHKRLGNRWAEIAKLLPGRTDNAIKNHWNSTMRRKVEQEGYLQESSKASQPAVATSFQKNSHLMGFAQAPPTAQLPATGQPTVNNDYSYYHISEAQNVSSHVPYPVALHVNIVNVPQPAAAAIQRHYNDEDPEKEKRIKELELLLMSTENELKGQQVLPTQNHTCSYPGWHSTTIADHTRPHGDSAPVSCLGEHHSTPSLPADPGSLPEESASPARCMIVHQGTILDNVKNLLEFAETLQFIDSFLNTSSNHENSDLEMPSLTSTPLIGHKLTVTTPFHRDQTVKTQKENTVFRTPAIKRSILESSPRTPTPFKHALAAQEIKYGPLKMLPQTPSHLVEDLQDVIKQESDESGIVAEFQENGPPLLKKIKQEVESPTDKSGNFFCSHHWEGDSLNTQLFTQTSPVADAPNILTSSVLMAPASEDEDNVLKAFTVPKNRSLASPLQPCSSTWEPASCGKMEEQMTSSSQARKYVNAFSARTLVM
Chain of Hypoxia-inducible factor 1-alpha (Homo sapiens) (Q16665 whole entry, looked up): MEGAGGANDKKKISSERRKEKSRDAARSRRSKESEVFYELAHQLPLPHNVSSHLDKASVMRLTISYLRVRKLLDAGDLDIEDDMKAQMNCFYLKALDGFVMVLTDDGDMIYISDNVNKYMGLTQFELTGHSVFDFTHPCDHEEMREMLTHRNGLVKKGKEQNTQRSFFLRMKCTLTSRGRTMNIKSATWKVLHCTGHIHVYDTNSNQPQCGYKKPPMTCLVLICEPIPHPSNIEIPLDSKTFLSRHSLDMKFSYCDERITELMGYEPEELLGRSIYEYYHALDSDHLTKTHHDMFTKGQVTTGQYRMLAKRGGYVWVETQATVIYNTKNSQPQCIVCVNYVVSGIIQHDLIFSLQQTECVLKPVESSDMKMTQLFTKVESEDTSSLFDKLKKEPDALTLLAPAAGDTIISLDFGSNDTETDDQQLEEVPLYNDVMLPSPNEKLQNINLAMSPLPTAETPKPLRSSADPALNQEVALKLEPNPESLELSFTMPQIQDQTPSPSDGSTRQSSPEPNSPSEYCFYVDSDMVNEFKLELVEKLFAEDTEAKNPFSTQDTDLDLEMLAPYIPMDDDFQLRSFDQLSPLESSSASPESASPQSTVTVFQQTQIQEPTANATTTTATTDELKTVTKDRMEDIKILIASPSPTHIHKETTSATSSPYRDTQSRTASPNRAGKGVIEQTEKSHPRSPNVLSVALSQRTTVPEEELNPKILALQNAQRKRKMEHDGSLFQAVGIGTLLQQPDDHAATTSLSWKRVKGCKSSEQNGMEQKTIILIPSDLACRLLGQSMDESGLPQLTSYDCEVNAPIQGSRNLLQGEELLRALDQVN
Chain of Myc proto-oncogene protein (Homo sapiens) (P01106 whole entry, looked up): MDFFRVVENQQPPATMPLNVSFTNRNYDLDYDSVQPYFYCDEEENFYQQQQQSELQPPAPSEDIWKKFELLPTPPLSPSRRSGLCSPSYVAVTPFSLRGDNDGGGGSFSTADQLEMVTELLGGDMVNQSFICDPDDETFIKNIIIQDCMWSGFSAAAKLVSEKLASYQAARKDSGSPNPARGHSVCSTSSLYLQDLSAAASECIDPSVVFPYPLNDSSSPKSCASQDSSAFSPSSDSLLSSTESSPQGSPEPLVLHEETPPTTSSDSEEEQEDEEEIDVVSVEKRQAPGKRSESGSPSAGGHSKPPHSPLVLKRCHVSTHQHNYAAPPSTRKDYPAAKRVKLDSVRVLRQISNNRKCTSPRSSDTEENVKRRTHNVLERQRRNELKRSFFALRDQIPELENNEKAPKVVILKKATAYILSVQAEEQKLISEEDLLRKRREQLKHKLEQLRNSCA
Chain of Nuclear receptor subfamily 1 group I member 2 (Homo sapiens) (O75469 whole entry, looked up, the tested form may be a part): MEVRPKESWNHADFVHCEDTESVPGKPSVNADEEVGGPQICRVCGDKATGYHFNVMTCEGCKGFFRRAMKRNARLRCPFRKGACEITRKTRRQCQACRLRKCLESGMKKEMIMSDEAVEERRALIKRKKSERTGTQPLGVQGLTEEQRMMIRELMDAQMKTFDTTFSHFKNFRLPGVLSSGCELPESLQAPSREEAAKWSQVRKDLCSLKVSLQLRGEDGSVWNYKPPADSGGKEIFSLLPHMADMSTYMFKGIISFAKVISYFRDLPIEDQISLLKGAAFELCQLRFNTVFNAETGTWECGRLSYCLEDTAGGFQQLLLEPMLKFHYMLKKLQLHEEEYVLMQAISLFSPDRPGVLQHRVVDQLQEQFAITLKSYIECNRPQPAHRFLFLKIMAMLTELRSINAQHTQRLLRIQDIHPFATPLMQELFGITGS

For `Nc1nnc(-c2ccc([N+](=O)[O-])o2)o1`, the outcome in assay [1], in assay [2], in assay [3], in assay [4], in assay [5] and in [6] was inactive. The result in assay [7], in assay [8], in assay [9], in assay [10], in [11] and in assay [12] was inactive. Further, the compound was called inactive in assay [13], in [14] and in [15]. In addition, the AC50 in assay [16] is 159 µM (active); in [17], 85.7 µM (active).

With `Cc1cc2nc3c(=O)[nH]c(=O)nc-3n(C[C@H](O)[C@H](O)[C@H](O)CO)c2cc1C`, the compound was called inactive in assay [1], in assay [2], in [3], in [18], in [4] and in assay [5]. The compound was classed as inactive in [8], in assay [9], in assay [11], in assay [12], in [13] and in [14]. Besides, the compound was classed as inactive in assay [19], in assay [15] and in assay [17].

`CC/C=C\CC/C=C/C(OCC)OCC`: the compound was called inactive in [1], in assay [3], in [18], in assay [5], in [6] and in assay [7]. The result in [8], in [9], in [11], in assay [12], in assay [13] and in assay [14] was inactive. In addition, the call in assay [19] and in [20] was inactive. Also, the AC50 in assay [4] was 100 µM (active); in assay [15] it was 187 µM (active).

Turning to `Clc1ccccn1`, the result in assay [1], in [2], in [18], in [4], in assay [5] and in assay [7] was inactive. Also, the compound was classed as inactive in assay [8], in assay [9], in assay [10], in assay [11], in assay [12] and in [13]. Further, the compound was called inactive in assay [14], in [15] and in assay [17].

For the origin of these results see PubChem BioAssay (EPA / NIEHS).
